# Columns and labels:
# Experiment in all cases: SPOT peptide array binding signal intensity (averaged, normalized) (arbitrary units (background-subtracted, floor 0; scale differs between SH3 domains)); higher = stronger binding of the SH3 domain to the peptide
# CaNbp2 = biological target: CaNbp2
# Procedure, shortened: (§1)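 Detection of bound protein relied on anti-GST antibody, an HRP anti-mouse secondary and luminol, with imaging and quantification in Genespotter. The bound protein was GST-fused SH3 domains from four yeast species, incubated at 10 μg/ml overnight at 4°C in TBS-based blocking buffer on cellulose membranes carrying synthetic 15-mer peptides with cysteines replaced by serines. Binding signal is normalized, background-subtracted spot intensity averaged over replicates, in arbitrary units that differ between domains.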
# CaRvs167 = biological target: CaRvs167
# Procedure, shortened: as §1
# CaRvs167-3 = biological target: CaRvs167-3
# Procedure, shortened: as §1
# CaSho1 = biological target: CaSho1
# Procedure, shortened: as §1
# CaSla1-D1-D2 = biological target: CaSla1-D1-D2
# Procedure, shortened: as §1
# CaSla1-D3 = biological target: CaSla1-D3
# Procedure, shortened: as §1
# ScAbp1 = biological target: ScAbp1
# Procedure, shortened: as §1
# ScBbc1 = biological target: ScBbc1
# Procedure, shortened: as §1
# ScBem1-D1 = biological target: ScBem1-D1
# Procedure, shortened: as §1
# ScBzz1-D1 = biological target: ScBzz1-D1
# Procedure, shortened: as §1
# ScBzz1-D2 = biological target: ScBzz1-D2
# Procedure, shortened: as §1
# ScCyk3 = biological target: ScCyk3
# Procedure, shortened: as §1
# ScFus1 = biological target: ScFus1
# Procedure, shortened: as §1
# ScHof1 = biological target: ScHof1
# Procedure, shortened: as §1
# ScHse1 = biological target: ScHse1
# Procedure, shortened: as §1
# ScLsb1 = biological target: ScLsb1
# Procedure, shortened: as §1
# ScLsb2 = biological target: ScLsb2
# Procedure, shortened: as §1
# ScLsb3 = biological target: ScLsb3
# Procedure, shortened: as §1
# ScLsb4 = biological target: ScLsb4
# Procedure, shortened: as §1
# ScMyo3 = biological target: ScMyo3
# Procedure, shortened: as §1
# ScMyo5 = biological target: ScMyo5
# Procedure, shortened: as §1
# ScNbp2 = biological target: ScNbp2
# Procedure, shortened: as §1
# ScPex13 = biological target: ScPex13
# Procedure, shortened: as §1
# ScRvs167 = biological target: ScRvs167
# Procedure, shortened: as §1
# ScSho1 = biological target: ScSho1
# Procedure, shortened: as §1
# ScSla1-D1-D2 = biological target: ScSla1-D1-D2
# Procedure, shortened: as §1
# ScSla1-D3 = biological target: ScSla1-D3
# Procedure, shortened: as §1
# SpAbp1-D1 = biological target: SpAbp1-D1
# Procedure, shortened: as §1
# SpBbc1 = biological target: SpBbc1
# Procedure, shortened: as §1
# SpBzz1-D1 = biological target: SpBzz1-D1
# Procedure, shortened: as §1
# SpBzz1-D2 = biological target: SpBzz1-D2
# Procedure, shortened: as §1
# SpCyk3 = biological target: SpCyk3
# Procedure, shortened: as §1
# SpHof1 = biological target: SpHof1
# Procedure, shortened: as §1
# SpHof1-2 = biological target: SpHof1-2
# Procedure, shortened: as §1
# SpHof1-3 = biological target: SpHof1-3
# Procedure, shortened: as §1
# SpHse1 = biological target: SpHse1
# Procedure, shortened: as §1
# SpLsb1 = biological target: SpLsb1
# Procedure, shortened: as §1
# SpLsb4 = biological target: SpLsb4
# Procedure, shortened: as §1
# SpMyo1 = biological target: SpMyo1
# Procedure, shortened: as §1
# SpNbp2 = biological target: SpNbp2
# Procedure, shortened: as §1
# SpPex13 = biological target: SpPex13
# Procedure, shortened: as §1
# SpRvs167 = biological target: SpRvs167
# Procedure, shortened: as §1
# SpSla1-D1-D2 = biological target: SpSla1-D1-D2
# Procedure, shortened: as §1
# SpSla1-D3 = biological target: SpSla1-D3
# Procedure, shortened: as §1
# AgAbp1 = biological target: AgAbp1
# Procedure, shortened: as §1
# AgBbc1 = biological target: AgBbc1
# Procedure, shortened: as §1
# AgBem1-D1 = biological target: AgBem1-D1
# Procedure, shortened: as §1
# AgBzz1-D1 = biological target: AgBzz1-D1
# Procedure, shortened: as §1
# AgBzz1-D2 = biological target: AgBzz1-D2
# Procedure, shortened: as §1
# AgCyk3 = biological target: AgCyk3
# Procedure, shortened: as §1
# AgFus1 = biological target: AgFus1
# Procedure, shortened: as §1
# AgHof1 = biological target: AgHof1
# Procedure, shortened: as §1
# AgHse1 = biological target: AgHse1
# Procedure, shortened: as §1
# AgLsb1 = biological target: AgLsb1
# Procedure, shortened: as §1
# AgLsb4 = biological target: AgLsb4
# Procedure, shortened: as §1
# AgMyo5 = biological target: AgMyo5
# Procedure, shortened: as §1
# AgNbp2 = biological target: AgNbp2
# Procedure, shortened: as §1
# AgRvs167 = biological target: AgRvs167
# Procedure, shortened: as §1
# AgSho1 = biological target: AgSho1
# Procedure, shortened: as §1
# AgSla1-D1-D2 = biological target: AgSla1-D1-D2
# Procedure, shortened: as §1
# AgSla1-D3 = biological target: AgSla1-D3
# Procedure, shortened: as §1
# CaAbp1-D1 = biological target: CaAbp1-D1
# Procedure, shortened: as §1
# CaAbp1-D2 = biological target: CaAbp1-D2
# Procedure, shortened: as §1
# CaBbc1 = biological target: CaBbc1
# Procedure, shortened: as §1
# CaBem1-D1 = biological target: CaBem1-D1
# Procedure, shortened: as §1
# CaBzz1-D1 = biological target: CaBzz1-D1
# Procedure, shortened: as §1
# CaBzz1-D2 = biological target: CaBzz1-D2
# Procedure, shortened: as §1
# CaCyk3 = biological target: CaCyk3
# Procedure, shortened: as §1
# CaFus1 = biological target: CaFus1
# Procedure, shortened: as §1
# CaHof1 = biological target: CaHof1
# Procedure, shortened: as §1
# CaHse1 = biological target: CaHse1
# Procedure, shortened: as §1
# CaLsb1 = biological target: CaLsb1
# Procedure, shortened: as §1
# CaLsb4 = biological target: CaLsb4
# Procedure, shortened: as §1
# CaMyo5 = biological target: CaMyo5
# Procedure, shortened: as §1
binder,measurement,setting,value
ERPKRRAPPPVPKKP,SPOT peptide array binding signal intensity,CaNbp2,814
same,SPOT peptide array binding signal intensity,CaRvs167,16.7
same,SPOT peptide array binding signal intensity,CaRvs167-3,0.75
same,SPOT peptide array binding signal intensity,CaSho1,6
same,SPOT peptide array binding signal intensity,CaSla1-D1-D2,2360
same,SPOT peptide array binding signal intensity,CaSla1-D3,698
same,SPOT peptide array binding signal intensity,ScAbp1,2010
same,SPOT peptide array binding signal intensity,ScBbc1,460
same,SPOT peptide array binding signal intensity,ScBem1-D1,4
same,SPOT peptide array binding signal intensity,ScBzz1-D1,2120
same,SPOT peptide array binding signal intensity,ScBzz1-D2,66
same,SPOT peptide array binding signal intensity,ScCyk3,2.5
same,SPOT peptide array binding signal intensity,ScFus1,6
same,SPOT peptide array binding signal intensity,ScHof1,≤ 0
same,SPOT peptide array binding signal intensity,ScHse1,≤ 0
same,SPOT peptide array binding signal intensity,ScLsb1,101
same,SPOT peptide array binding signal intensity,ScLsb2,70
same,SPOT peptide array binding signal intensity,ScLsb3,608
same,SPOT peptide array binding signal intensity,ScLsb4,10
same,SPOT peptide array binding signal intensity,ScMyo3,1180
same,SPOT peptide array binding signal intensity,ScMyo5,959
same,SPOT peptide array binding signal intensity,ScNbp2,577
same,SPOT peptide array binding signal intensity,ScPex13,257
same,SPOT peptide array binding signal intensity,ScRvs167,151
same,SPOT peptide array binding signal intensity,ScSho1,166
same,SPOT peptide array binding signal intensity,ScSla1-D1-D2,1960
same,SPOT peptide array binding signal intensity,ScSla1-D3,691
same,SPOT peptide array binding signal intensity,SpAbp1-D1,280
same,SPOT peptide array binding signal intensity,SpBbc1,76
same,SPOT peptide array binding signal intensity,SpBzz1-D1,1460
same,SPOT peptide array binding signal intensity,SpBzz1-D2,40.2
same,SPOT peptide array binding signal intensity,SpCyk3,1
same,SPOT peptide array binding signal intensity,SpHof1,112
same,SPOT peptide array binding signal intensity,SpHof1-2,12
same,SPOT peptide array binding signal intensity,SpHof1-3,122
same,SPOT peptide array binding signal intensity,SpHse1,43.2
same,SPOT peptide array binding signal intensity,SpLsb1,302
same,SPOT peptide array binding signal intensity,SpLsb4,489
same,SPOT peptide array binding signal intensity,SpMyo1,1100
same,SPOT peptide array binding signal intensity,SpNbp2,10
same,SPOT peptide array binding signal intensity,SpPex13,15
same,SPOT peptide array binding signal intensity,SpRvs167,175
same,SPOT peptide array binding signal intensity,SpSla1-D1-D2,215
same,SPOT peptide array binding signal intensity,SpSla1-D3,≤ 0
APERAVPILPPRNNV,SPOT peptide array binding signal intensity,AgAbp1,7.5
same,SPOT peptide array binding signal intensity,AgBbc1,160
same,SPOT peptide array binding signal intensity,AgBem1-D1,47.5
same,SPOT peptide array binding signal intensity,AgBzz1-D1,84.5
same,SPOT peptide array binding signal intensity,AgBzz1-D2,10.5
same,SPOT peptide array binding signal intensity,AgCyk3,9
same,SPOT peptide array binding signal intensity,AgFus1,≤ 0
same,SPOT peptide array binding signal intensity,AgHof1,11.5
same,SPOT peptide array binding signal intensity,AgHse1,24.5
same,SPOT peptide array binding signal intensity,AgLsb1,109
same,SPOT peptide array binding signal intensity,AgLsb4,2180
same,SPOT peptide array binding signal intensity,AgMyo5,≤ 0
same,SPOT peptide array binding signal intensity,AgNbp2,≤ 0
same,SPOT peptide array binding signal intensity,AgRvs167,87.8
same,SPOT peptide array binding signal intensity,AgSho1,≤ 0
same,SPOT peptide array binding signal intensity,AgSla1-D1-D2,≤ 0
same,SPOT peptide array binding signal intensity,AgSla1-D3,0.5
same,SPOT peptide array binding signal intensity,CaAbp1-D1,11
same,SPOT peptide array binding signal intensity,CaAbp1-D2,14
same,SPOT peptide array binding signal intensity,CaBbc1,418
same,SPOT peptide array binding signal intensity,CaBem1-D1,2
same,SPOT peptide array binding signal intensity,CaBzz1-D1,≤ 0
same,SPOT peptide array binding signal intensity,CaBzz1-D2,28.5
same,SPOT peptide array binding signal intensity,CaCyk3,42.5
same,SPOT peptide array binding signal intensity,CaFus1,24
same,SPOT peptide array binding signal intensity,CaHof1,3.5
same,SPOT peptide array binding signal intensity,CaHse1,7.25
same,SPOT peptide array binding signal intensity,CaLsb1,≤ 0
same,SPOT peptide array binding signal intensity,CaLsb4,2970
same,SPOT peptide array binding signal intensity,CaMyo5,≤ 0
same,SPOT peptide array binding signal intensity,CaNbp2,25
same,SPOT peptide array binding signal intensity,CaRvs167,414
same,SPOT peptide array binding signal intensity,CaRvs167-3,≤ 0
same,SPOT peptide array binding signal intensity,CaSho1,4
same,SPOT peptide array binding signal intensity,CaSla1-D1-D2,1
same,SPOT peptide array binding signal intensity,CaSla1-D3,≤ 0
same,SPOT peptide array binding signal intensity,ScAbp1,1.5
same,SPOT peptide array binding signal intensity,ScBbc1,4.25
same,SPOT peptide array binding signal intensity,ScBem1-D1,≤ 0
same,SPOT peptide array binding signal intensity,ScBzz1-D1,2.5
same,SPOT peptide array binding signal intensity,ScBzz1-D2,≤ 0
same,SPOT peptide array binding signal intensity,ScCyk3,5
same,SPOT peptide array binding signal intensity,ScFus1,≤ 0
same,SPOT peptide array binding signal intensity,ScHof1,32.5
same,SPOT peptide array binding signal intensity,ScHse1,≤ 0
same,SPOT peptide array binding signal intensity,ScLsb1,80.2
same,SPOT peptide array binding signal intensity,ScLsb2,18
same,SPOT peptide array binding signal intensity,ScLsb3,4520
same,SPOT peptide array binding signal intensity,ScLsb4,1710
same,SPOT peptide array binding signal intensity,ScMyo3,33.5
same,SPOT peptide array binding signal intensity,ScMyo5,2.75
same,SPOT peptide array binding signal intensity,ScNbp2,6
same,SPOT peptide array binding signal intensity,ScPex13,789
same,SPOT peptide array binding signal intensity,ScRvs167,966
same,SPOT peptide array binding signal intensity,ScSho1,91.5
same,SPOT peptide array binding signal intensity,ScSla1-D1-D2,34.5
same,SPOT peptide array binding signal intensity,ScSla1-D3,1
same,SPOT peptide array binding signal intensity,SpAbp1-D1,5.5
same,SPOT peptide array binding signal intensity,SpBbc1,0.5
same,SPOT peptide array binding signal intensity,SpBzz1-D1,81

# Reference: the supplement of paper PMC4466140
